CHO-K1 Ca PAM = M1 PAM counterscreen hit in parental CHO-K1 cells; ATP EC20, Fluo-8 calcium fluorescence; 0% at ATP EC20, 100% at ATP max; activation, % at 3 µM; 360,000 compounds, 0.02% hits; AID 602247;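 active means activation above the run cutoff, the mean activation of all test compounds plus 3 SD, cut at about 40% in these data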;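 further: peak over basal fluorescence ratio in a 140 s read after ATP addition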
M1 antag = blocks human M1 muscarinic receptor. P11229. CHO-K1 hM1, Fluo-8 calcium fluorescence, ACh EC80 antagonist. inhibition, % at 3 µM. 360,000 compounds, 1.3% hits. AID 588852;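 active means percent inhibition above its own plate's cutoff, namely the mean of that plate's compound wells plus 3 SD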;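 further: peak over basal fluorescence ratio during 140 s after agonist addition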
Target sequence (P11229 whole entry, looked up): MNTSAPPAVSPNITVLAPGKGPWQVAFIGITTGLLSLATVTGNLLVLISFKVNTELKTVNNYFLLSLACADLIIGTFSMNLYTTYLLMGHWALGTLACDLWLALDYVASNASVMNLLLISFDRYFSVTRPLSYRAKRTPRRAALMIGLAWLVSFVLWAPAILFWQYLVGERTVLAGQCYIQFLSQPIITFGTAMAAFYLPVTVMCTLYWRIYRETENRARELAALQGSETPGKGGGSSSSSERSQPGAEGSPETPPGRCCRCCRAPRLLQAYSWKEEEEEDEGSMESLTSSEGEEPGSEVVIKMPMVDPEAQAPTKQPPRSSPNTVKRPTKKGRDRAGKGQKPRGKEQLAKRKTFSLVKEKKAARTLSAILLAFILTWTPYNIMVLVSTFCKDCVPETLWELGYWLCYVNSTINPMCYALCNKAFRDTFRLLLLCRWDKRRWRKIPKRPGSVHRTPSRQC
CHRM1 agonist = agonists of human M1 muscarinic receptor; CHO-K1 hM1, Fluo-8 calcium fluorescence, agonist mode; 0% DMSO, 100% acetylcholine EC100; P11229; AID 588814; 360,000 compounds, 0.33% hits; activation, % at 3 µM;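 active means activation above the run's mean compound activation plus 3 SD, cut at about 16% in these data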;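 further: peak over basal fluorescence ratio within a 140 s kinetic read after compound addition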
CHO-K1 Ca antag = M1 antagonist counterscreen hit in parental CHO-K1 cells; ATP-induced calcium, Fluo-8 fluorescence; 360,000 compounds, 0.6% hits; inhibition, % at 3 µM;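 active means inhibition above a per-plate cutoff, the plate's mean sample inhibition plus 3 SD, cut at about 24% in these data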
CHO-K1 Ca ag = M1 agonist counterscreen hit in parental CHO-K1 cells. Fluo-8 calcium fluorescence; scaled to maximal ATP response, vehicle zero. activation, % at 3 µM. 360,000 compounds, 0.48% hits; in the data active means activation above about 15%;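 further: untransfected CHO-K1 host cells lacking M1 receptor as counterscreen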
M1 PAM = potentiates human M1 receptor response to acetylcholine | P11229 | CHO-K1 hM1, Fluo-8 calcium fluorescence, ACh EC20; 0% = ACh EC20, 100% = maximal ACh | activation, % at 3 µM | 360,000 compounds, 0.088% hits | AID 588819; in the data active means activation above about 19%, passing the limit was not always enough
Of the large screens only hits and unclear results are named; the others gave an inactive call. Compounds with a hit are over-represented: about 2.3% of the library has one in this group of screens.

Cc1ccc(S(=O)(=O)N2CCC(C(=O)OCC(=O)N3CCCC3=O)CC2)cc1C	none
NC(=O)c1ccc[n+](CC(=O)Nc2ccccc2C(=O)O)c1	none
COc1cc(/C=N/NC(=O)C2COc3ccccc3O2)ccc1O (stereo unspecified)	none
O=C(O)c1ccc2c(c1)C(=O)N(c1cccc(-c3nc4ccccc4s3)c1)C2=O	CHO-K1 Ca antag 24
CN1CCN(c2cc(-c3ccc4ccccc4c3)nc3ccnn23)CC1	none
N#Cc1cccc(C=C(C(=O)c2ccccc2)c2ccccc2)c1	none (no result: M1 antag, CHRM1 agonist, M1 PAM)
O=C(Nc1c(-c2ccccc2)nc2sccn12)c1ccccc1	none
O=C(NCCc1cccc(F)c1)C1CCN(S(=O)(=O)c2ccc(F)cc2)CC1	none
COc1cc(OC)cc(C2=Cc3ccccc3C(CC(=O)c3ccco3)N2c2ccc(-c3ccc(C(N)=O)cc3)cc2)c1 (stereo unspecified)	none (no result: M1 antag, CHRM1 agonist, M1 PAM)
CNc1nc2cc([N+](=O)[O-])c([N+](=O)[O-])cc2nc1NC	M1 antag 30, CHO-K1 Ca antag 39, CHO-K1 Ca ag 18
O=C(COc1ccc(Cl)cc1Cl)NC(=O)NC1CCCC1	none
COc1c(O)cc2c(c1O)C1OC(CO)C(O)C(O)C1OC2=O (stereo unspecified)	CHRM1 agonist 48.4, CHO-K1 Ca antag 27.6
COc1ccc(-c2csc(Nc3ccc(S(=O)(=O)Nc4cc(OC)nc(OC)n4)cc3)n2)cc1	none
OCC1(CCOc2ccccc2)CCN(CC2=Cc3cc(Cl)ccc3OC2)CC1	M1 antag 39.1
CC(C)CN(C(=O)c1cccc(S(=O)(=O)N2CCN(Cc3ccccc3)CC2)c1)C1CCS(=O)(=O)C1 (stereo unspecified)	M1 PAM 25
Cc1cccc(OCC(=O)NCC(=O)N/N=C/c2cc(Br)ccc2OCc2ccccc2)c1	CHO-K1 Ca ag 18
CCCCN(C(=O)C1CCCC1)c1c(N)n(CC(C)C)c(=O)[nH]c1=O	M1 PAM 29.9
CCn1c(SC(C)C)nnc1-c1cc(-c2ccccc2)sc1N	CHO-K1 Ca antag 28
CC(=O)NC(c1cccc(F)c1)c1nc(/C=C/c2ccccc2)cs1 (stereo unspecified)	none
Cc1ccc2c(c1)c(CC(=O)Nc1ccc(F)cc1)c(C(=O)O)n2C	none
CC(NCCCOc1cccc2ccccc12)c1ccccc1 (stereo unspecified)	CHO-K1 Ca ag 28
O=C(CCCc1nc2ccccc2s1)NNC(=O)CCN1CCN(Cc2ccccc2)CC1	CHRM1 agonist 17.3
C#CCOCCOCCOCCNc1nc(N2CCN(C(=O)CCCCCCCCCCNC(=O)[C@H]([C@@H](C)CC)n3cc(CCCCCN)nn3)CC2)nc(N2CCN(C(=O)CCCCCCCCCCNC(=O)[C@H](CO)n3cc(CCCCCN)nn3)CC2)n1	CHRM1 agonist 19
CC1CCN(CCNC(=O)C2CCCN(S(=O)(=O)c3cccc4nsnc34)C2)CC1 (stereo unspecified)	CHO-K1 Ca antag 34
COc1ccc(OC)c(S(=O)(=O)n2nnc3ccccc32)c1	none
Cc1cc(C)nc(NC(=NCCc2c[nH]c3ccccc23)NC(=O)c2ccco2)n1	M1 antag 29
CNc1cccc(-c2c(OC)cccc2OC)n1	none
COCCNC(=O)CCn1nc(-c2ccc(C)cc2)ccc1=O	none
COC(CNC(=O)C1CCCN(S(=O)(=O)c2c(C)noc2/C=C/c2cccs2)C1)OC (stereo unspecified)	CHO-K1 Ca ag 15.5
O=C(Nc1ccc(N2CCN(C(=O)c3ccccc3)CC2)c(Cl)c1)c1ccc(Br)o1	none
Cc1c(NC(=O)c2ccc(S(=O)(=O)Nc3ccccc3F)cc2)c(=O)n(-c2ccccc2)n1C	M1 antag 35
O=C(Nc1cccc(S(=O)(=O)N2CCCC2)c1)c1cc(S(=O)(=O)N2CCOCC2)ccc1F	none
Cc1cccc2sc(N(CCCN(C)C)C(=O)c3ccc(Cl)s3)nc12	M1 antag 51
CCCNC(=O)Cn1nc(-c2ccccc2OC)ccc1=O	none
Nc1nc2ccccc2nc1N1CCCC1	none
Cc1cc(C)nc(N2CCCC(C(=O)NCc3ccc4c(c3)OCO4)C2)n1 (stereo unspecified)	none
CCc1nc2ccc(C(=O)NCCCn3ccnc3)cn2c1N(C)CCCc1ccccc1	M1 antag 44
CN(C)c1ccc(-c2ccnc3c2CC(C)(C(=O)NCc2cccc(Cl)c2)O3)cc1 (stereo unspecified)	none
CC(C)(C)c1ccc(S(=O)(=O)Nc2ccc(Cc3ccncc3)cc2)cc1	M1 antag 62, CHO-K1 Ca antag 24
COC(=O)c1sc2nc(CSc3nc4ccc(C)cc4[nH]3)[nH]c(=O)c2c1C	none
O=C(O)c1nn(CC(=O)N2CCCCCC2)c(=O)c2ccccc12	CHO-K1 Ca ag 16.3
O=C1Nc2ccccc2C(=O)N2[C@H](c3ccccc3)[C@@H]3C(=O)N(Cc4ccccc4)C(=O)[C@@H]3[C@H]12	CHRM1 agonist 23
N#CC(c1ccc(N)cc1)C(CC(=O)c1ccccc1)c1ccccc1 (stereo unspecified)	none
CCOC(=O)[C@H]1[C@H]2COc3ccc(Cl)cc3[C@@H]2N2C(=O)CN(Cc3ccc(Cl)cc3)C(=O)[C@@]12C	none
CSc1ccc(CN(C)C(=O)C(c2ccccc2)c2ccccc2)cc1	none
O=C(OCC#CCSc1nc2ccccc2s1)c1ccco1	none
Cc1ccc(OCCOCCNC(C)C)c(Br)c1	none
COc1ccc(N2CCN(C(c3cc(OC)ccc3OC)c3nnnn3CC3CCCO3)CC2)cc1 (stereo unspecified)	none
Cc1occc1C(=O)NNC(=O)CN1C(=O)NC2(CCCCC2)C1=O	none
COCCNc1nnc(SCC(=O)NNC(=O)c2ccc([N+](=O)[O-])cc2)s1	none
CC(C)CN1CCN(CCCOC(=O)Nc2cccc3ccccc23)CC1C (stereo unspecified)	M1 antag 32
CN1CCN(c2nc3ccccn3c(=O)c2/C=C(\C#N)S(=O)(=O)c2ccc(Cl)cc2)CC1	none
COc1ccc(CN2C(=O)C(CC(=O)NCCN3CCOCC3)CC(C(=O)N3CCOCC3)=C2C)cc1 (stereo unspecified)	none
CCn1ncc(CN2CCCC(C(=O)Nc3cccc(-c4cc5ccccc5[nH]4)c3)C2)c1C (stereo unspecified)	M1 antag 25.1
O=C(Nc1cccc(NC(=O)c2ccccc2Cl)c1)c1ccc(F)cc1	CHO-K1 Ca antag 25
CN(C)CC#CCC(O)(c1ccccc1)c1ccccc1	M1 antag 87.1
COc1ccc(C(=O)Nc2c3c(nn2-c2ccc([N+](=O)[O-])cc2)CS(=O)(=O)C3)cc1	CHO-K1 Ca ag 18
CC(CN1CCCC1)OC(=O)C(c1ccccc1)c1ccccc1 (stereo unspecified)	none
CCOC(=O)c1ccc(NC(=O)C(CC)(CC)C(=O)OCC)cc1	CHO-K1 Ca antag 25
CCOC(=O)Nc1ccc2c(c1)N(C(=O)CCN1CCOCC1)c1ccccc1S2=O (stereo unspecified)	M1 antag 78
COc1ccc(-c2c3c([nH]c(=S)c2C#N)CCC3)cc1	CHO-K1 Ca antag 26

Bioassay records (PubChem)
